Inconclusive results are not listed. Activity calls are given as the source filed them. Calls come from the whole dose curve; as a rule, active = well fitted inhibition curve with a large enough effect; inconclusive = small, poorly fitted or top-dose-only effect; inactive = flat fitted curve, though single readings scatter.
Columns and labels:
Test in all cases: qHTS profiling for inhibitors of Plasmodium falciparum proliferation (AID 504749); note: nearly all actives have a fitted effect of over 60% in size
DIV14 = settings: P. falciparum in erythrocytes, SYBR Green DNA, 72 h; series mostly up to 28.7 µM
How it was run: (§1)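 P. falciparum-infected erythrocytes (0.3% parasitemia, 2.5% hematocrit) incubated with compound 72 h at 37 C, 5% CO2. Parasite DNA detected by SYBR Green after lysis, overnight at room temperature; normalised to 0.29 uM artemisinin and DMSO.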

DIV17 = settings: P. falciparum in erythrocytes, SYBR Green DNA, 72 h; series mostly up to 28.7 µM
How it was run: as §1

DIV30 = settings: P. falciparum in erythrocytes, SYBR Green DNA, 72 h; series mostly up to 28.7 µM
How it was run: as §1

ECU = settings: P. falciparum in erythrocytes, SYBR Green DNA, 72 h; series mostly up to 28.7 µM
How it was run: as §1

FAB9 = settings: P. falciparum in erythrocytes, SYBR Green DNA, 72 h; series mostly up to 28.7 µM
How it was run: as §1

GB4 = settings: P. falciparum in erythrocytes, SYBR Green DNA, 72 h; series mostly up to 28.7 µM
How it was run: as §1

HB3 = settings: P. falciparum in erythrocytes, SYBR Green DNA, 72 h; series mostly up to 28.7 µM
How it was run: as §1

ICS = settings: P. falciparum in erythrocytes, SYBR Green DNA, 72 h; series mostly up to 28.7 µM
How it was run: as §1

JCK = settings: P. falciparum in erythrocytes, SYBR Green DNA, 72 h; series mostly up to 28.7 µM
How it was run: as §1

N140 = settings: P. falciparum in erythrocytes, SYBR Green DNA, 72 h; series mostly up to 28.7 µM
How it was run: as §1

P93_24 = settings: P. falciparum in erythrocytes, SYBR Green DNA, 72 h; series mostly up to 28.7 µM
How it was run: as §1

P94_40 = settings: P. falciparum in erythrocytes, SYBR Green DNA, 72 h
How it was run: as §1

PAD = settings: P. falciparum in erythrocytes, SYBR Green DNA, 72 h; series mostly up to 28.7 µM
How it was run: as §1

PC15 = settings: P. falciparum in erythrocytes, SYBR Green DNA, 72 h; series mostly up to 28.7 µM
How it was run: as §1

PC26 = settings: P. falciparum in erythrocytes, SYBR Green DNA, 72 h; series mostly up to 28.7 µM
How it was run: as §1

PC49 = settings: P. falciparum in erythrocytes, SYBR Green DNA, 72 h; series mostly up to 28.7 µM
How it was run: as §1

SC27B = settings: P. falciparum in erythrocytes, SYBR Green DNA, 72 h; series mostly up to 28.7 µM
How it was run: as §1

TAB109 = settings: P. falciparum in erythrocytes, SYBR Green DNA, 72 h; series mostly up to 28.7 µM
How it was run: as §1

TAB113 = settings: P. falciparum in erythrocytes, SYBR Green DNA, 72 h; series mostly up to 28.7 µM
How it was run: as §1

Dd2 = settings: P. falciparum in erythrocytes, SYBR Green DNA, 72 h; series mostly up to 28.7 µM
How it was run: as §1
Potency is the fitted concentration of half-maximal effect.

SMILES | Potency (DIV14) | Potency (DIV17) | Potency (DIV30) | Potency (ECU) | Potency (FAB9) | Potency (GB4) | Potency (HB3) | Potency (ICS) | Potency (JCK) | Potency (N140) | Potency (P93_24) | Potency (P94_40) | Potency (PAD) | Potency (PC15) | Potency (PC26) | Potency (PC49) | Potency (SC27B) | Potency (TAB109) | Potency (TAB113) | Potency (Dd2)
C=CCNC1=C2C[C@@H](C)C[C@H](OC)[C@H](O)[C@@H](C)/C=C(\C)[C@H](OC(N)=O)[C@@H](OC)/C=C\C=C(/C)C(=O)NC(=CC1=O)C2=O | 1.51 µM (active) | 1.2 µM (active) | 1.69 µM (active) | 1 µM (active) | 11.2 µM (active) | 1.51 µM (active) | 2 µM (active) | 0.708 µM (active) | 12.6 µM (active) | 0.891 µM (active) | 1.26 µM (active) | 0.794 µM (active) | 2 µM (active) | 2 µM (active) | 1.51 µM (active) | 6.31 µM (active) | 1.78 µM (active) | 2 µM (active) | 1.78 µM (active) | –
CCCOc1ccc2nc(NC(=O)OC)sc2c1 | inactive | inactive | inactive | inactive | inactive | inactive | inactive | inactive | inactive | inactive | inactive | – | inactive | inactive | inactive | inactive | inactive | inactive | inactive | inactive
COC1C(OC(=O)/C=C/C=C/C=C/C=C/C(=O)O)CCC2(CO2)C1C1(C)OC1CC=C(C)C (configuration not stated) | 0.379 µM (active) | 5.36 µM (active) | – | – | – | 1.69 µM (active) | – | – | inactive | – | 0.0251 µM (active) | 0.0251 µM (active) | 1.41 µM (active) | – | – | inactive | – | – | – | 0.0398 µM (active)

— PubChem BioAssay (NCATS)
